Test results: the supplement of paper PMC10849652
Of roughly 7,900 targets only a part is listed; those with a hit were picked by preference. About 0.6% of all pairs of compound and target were hits.

Assays:
Experiment in all cases: log2 fold change, soluble protein after heating vs DMSO (PISA); higher = thermal stabilisation; K562 cells, 10 uM, 30 min; active = over 0.2 and 3.5 SD of the protein, either way, in both replicates (recomputed)
YAE1 = YAE1 (UniProt Q9NRH1)
In short: (§1)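 Thermal stability values are relative to control samples and come from duplicates. They are expressed as log2 fold changes. For measurement, K562 cells (2×10^6 cells/mL) received 10 μM compound for 30 min, and aliquots were heated for 3 min over 48°C-58°C, pooled, and extracted at 4°C in PBS with 0.5% NP-40. Soluble protein, the supernatant after 21,000xg for 90 min, was quantified by TMTpro 16plex LC-MS/MS with equalised channel sums.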

YBX1 = YBX1 (UniProt P67809)
In short: as §1

YES1 = YES1 (UniProt P07947)
In short: as §1

YIPF4 = YIPF4 (UniProt Q9BSR8)
In short: as §1

YIPF5 isoform 3 = YIPF5 isoform 3 (UniProt Q969M3)
In short: as §1

YIPF6 = YIPF6 (UniProt Q96EC8)
In short: as §1

YLPM1 = YLPM1 (UniProt P49750)
In short: as §1

YOD1 = YOD1 (UniProt Q5VVQ6)
In short: as §1

YPEL5 = YPEL5 (UniProt P62699)
In short: as §1

YWHAB = YWHAB (UniProt P31946)
In short: as §1

YWHAQ = YWHAQ (UniProt P27348)
In short: as §1

YWHAZ [1] = target: YWHAZ (UniProt P63104)
In short: as §1

YY1 = YY1 (UniProt P25490)
In short: as §1

ZADH2 = ZADH2 (UniProt Q8N4Q0)
In short: as §1

ZBTB21 = ZBTB21 (UniProt Q9ULJ3)
In short: as §1

ZBTB43 = ZBTB43 (UniProt O43298)
In short: as §1

ZC3H18 = ZC3H18 (UniProt Q86VM9)
In short: as §1

ZBTB17 isoform 2 = ZBTB17 isoform 2 (UniProt Q13105)
In short: as §1

YWHAZ [2] = target: YWHAZ (UniProt E7ESK7)
In short: as §1

Measured: log2 fold change

Sequence of YY1 (P25490 whole entry, looked up): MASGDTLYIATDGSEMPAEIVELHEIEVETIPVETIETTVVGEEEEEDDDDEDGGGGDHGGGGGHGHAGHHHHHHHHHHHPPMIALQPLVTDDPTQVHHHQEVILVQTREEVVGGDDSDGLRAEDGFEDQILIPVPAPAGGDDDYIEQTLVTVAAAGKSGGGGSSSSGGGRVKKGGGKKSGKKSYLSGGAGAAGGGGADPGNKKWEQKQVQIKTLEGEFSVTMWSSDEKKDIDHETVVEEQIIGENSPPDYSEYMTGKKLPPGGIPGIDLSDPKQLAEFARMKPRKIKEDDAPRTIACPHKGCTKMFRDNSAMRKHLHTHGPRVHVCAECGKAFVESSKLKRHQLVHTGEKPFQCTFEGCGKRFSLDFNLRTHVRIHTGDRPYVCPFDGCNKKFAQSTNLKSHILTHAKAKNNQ
Sequence of YWHAQ (P27348 whole entry, looked up): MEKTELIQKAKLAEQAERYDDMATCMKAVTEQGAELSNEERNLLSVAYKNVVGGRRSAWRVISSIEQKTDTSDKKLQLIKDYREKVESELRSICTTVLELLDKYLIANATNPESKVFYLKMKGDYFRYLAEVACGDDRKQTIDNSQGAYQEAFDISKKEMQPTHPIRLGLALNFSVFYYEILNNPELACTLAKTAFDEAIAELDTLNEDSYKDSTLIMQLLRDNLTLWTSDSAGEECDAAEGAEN
Sequence of YIPF6 (Q96EC8 whole entry, looked up): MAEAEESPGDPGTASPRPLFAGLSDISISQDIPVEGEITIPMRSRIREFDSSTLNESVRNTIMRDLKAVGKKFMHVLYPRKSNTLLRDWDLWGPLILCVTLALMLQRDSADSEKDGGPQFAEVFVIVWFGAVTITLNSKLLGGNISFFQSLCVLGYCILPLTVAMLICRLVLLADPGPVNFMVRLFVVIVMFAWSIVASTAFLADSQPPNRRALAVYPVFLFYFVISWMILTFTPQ
Sequence of YIPF4 (Q9BSR8 whole entry, looked up): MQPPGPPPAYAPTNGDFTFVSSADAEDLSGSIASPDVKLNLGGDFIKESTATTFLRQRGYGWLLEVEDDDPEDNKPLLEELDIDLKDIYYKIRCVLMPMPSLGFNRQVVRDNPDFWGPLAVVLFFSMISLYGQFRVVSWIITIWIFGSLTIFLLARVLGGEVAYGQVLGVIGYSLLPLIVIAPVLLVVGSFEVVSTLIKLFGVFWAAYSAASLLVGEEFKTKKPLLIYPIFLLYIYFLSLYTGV
Sequence of YAE1 (Q9NRH1 whole entry, looked up): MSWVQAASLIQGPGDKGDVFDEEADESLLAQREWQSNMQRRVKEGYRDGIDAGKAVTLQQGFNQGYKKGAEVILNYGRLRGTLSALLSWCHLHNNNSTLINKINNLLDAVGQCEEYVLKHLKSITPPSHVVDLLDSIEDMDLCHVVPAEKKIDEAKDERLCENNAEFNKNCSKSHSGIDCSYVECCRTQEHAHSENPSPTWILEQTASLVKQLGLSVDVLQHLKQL
Sequence of YPEL5 (P62699 whole entry, looked up): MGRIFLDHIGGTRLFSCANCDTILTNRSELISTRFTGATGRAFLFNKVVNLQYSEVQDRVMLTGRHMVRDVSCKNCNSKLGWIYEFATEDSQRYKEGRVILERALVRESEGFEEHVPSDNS
Sequence of ZADH2 (Q8N4Q0 whole entry, looked up): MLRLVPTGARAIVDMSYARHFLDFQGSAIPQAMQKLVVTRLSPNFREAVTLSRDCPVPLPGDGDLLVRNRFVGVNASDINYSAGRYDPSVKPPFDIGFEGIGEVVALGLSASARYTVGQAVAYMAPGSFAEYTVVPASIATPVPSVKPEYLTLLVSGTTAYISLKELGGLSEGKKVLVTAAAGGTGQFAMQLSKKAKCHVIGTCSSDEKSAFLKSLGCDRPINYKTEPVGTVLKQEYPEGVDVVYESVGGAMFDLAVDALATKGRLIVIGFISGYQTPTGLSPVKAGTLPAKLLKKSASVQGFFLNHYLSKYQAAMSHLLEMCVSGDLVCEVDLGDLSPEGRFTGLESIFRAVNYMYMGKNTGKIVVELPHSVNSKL
Sequence of ZBTB17 isoform 2 (Q13105 whole entry, looked up, canonical isoform): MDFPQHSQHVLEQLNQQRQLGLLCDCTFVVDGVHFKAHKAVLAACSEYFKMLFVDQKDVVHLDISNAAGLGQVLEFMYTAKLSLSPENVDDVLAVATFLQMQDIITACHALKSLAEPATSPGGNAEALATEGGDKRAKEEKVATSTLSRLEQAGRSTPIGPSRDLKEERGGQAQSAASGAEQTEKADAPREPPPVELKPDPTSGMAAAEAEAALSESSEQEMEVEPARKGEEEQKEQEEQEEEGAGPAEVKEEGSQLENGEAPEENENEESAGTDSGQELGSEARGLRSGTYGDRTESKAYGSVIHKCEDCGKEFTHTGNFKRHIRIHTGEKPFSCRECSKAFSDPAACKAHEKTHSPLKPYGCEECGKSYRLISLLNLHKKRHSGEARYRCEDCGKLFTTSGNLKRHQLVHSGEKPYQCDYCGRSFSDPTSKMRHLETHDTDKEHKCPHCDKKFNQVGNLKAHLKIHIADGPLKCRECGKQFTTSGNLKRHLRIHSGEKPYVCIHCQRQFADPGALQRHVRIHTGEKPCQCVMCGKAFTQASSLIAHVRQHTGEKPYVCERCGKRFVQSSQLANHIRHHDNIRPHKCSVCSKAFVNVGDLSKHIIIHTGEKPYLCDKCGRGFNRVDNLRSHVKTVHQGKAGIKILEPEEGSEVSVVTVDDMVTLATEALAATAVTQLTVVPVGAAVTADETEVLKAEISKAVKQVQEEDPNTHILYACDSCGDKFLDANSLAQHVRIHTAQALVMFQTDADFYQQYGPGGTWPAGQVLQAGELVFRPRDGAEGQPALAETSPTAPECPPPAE
Sequence of YIPF5 isoform 3 (Q969M3 whole entry, looked up, canonical isoform): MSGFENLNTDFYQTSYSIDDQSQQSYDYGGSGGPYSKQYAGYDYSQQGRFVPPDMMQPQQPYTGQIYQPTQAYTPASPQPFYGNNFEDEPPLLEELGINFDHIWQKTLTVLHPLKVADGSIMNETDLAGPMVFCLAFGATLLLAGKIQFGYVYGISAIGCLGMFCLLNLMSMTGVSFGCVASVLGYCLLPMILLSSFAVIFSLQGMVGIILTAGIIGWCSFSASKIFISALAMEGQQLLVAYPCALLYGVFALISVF
Sequence of YBX1 (P67809 whole entry, looked up): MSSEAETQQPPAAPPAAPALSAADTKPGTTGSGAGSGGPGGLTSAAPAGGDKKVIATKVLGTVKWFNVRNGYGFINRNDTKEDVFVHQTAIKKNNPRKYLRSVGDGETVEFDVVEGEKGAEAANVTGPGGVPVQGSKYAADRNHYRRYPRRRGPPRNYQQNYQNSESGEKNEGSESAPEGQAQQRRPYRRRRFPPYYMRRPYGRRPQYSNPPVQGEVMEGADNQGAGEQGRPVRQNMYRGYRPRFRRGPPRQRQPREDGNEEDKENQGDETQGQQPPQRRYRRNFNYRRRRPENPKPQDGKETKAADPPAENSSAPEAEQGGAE
Sequence of ZBTB21 (Q9ULJ3 whole entry, looked up): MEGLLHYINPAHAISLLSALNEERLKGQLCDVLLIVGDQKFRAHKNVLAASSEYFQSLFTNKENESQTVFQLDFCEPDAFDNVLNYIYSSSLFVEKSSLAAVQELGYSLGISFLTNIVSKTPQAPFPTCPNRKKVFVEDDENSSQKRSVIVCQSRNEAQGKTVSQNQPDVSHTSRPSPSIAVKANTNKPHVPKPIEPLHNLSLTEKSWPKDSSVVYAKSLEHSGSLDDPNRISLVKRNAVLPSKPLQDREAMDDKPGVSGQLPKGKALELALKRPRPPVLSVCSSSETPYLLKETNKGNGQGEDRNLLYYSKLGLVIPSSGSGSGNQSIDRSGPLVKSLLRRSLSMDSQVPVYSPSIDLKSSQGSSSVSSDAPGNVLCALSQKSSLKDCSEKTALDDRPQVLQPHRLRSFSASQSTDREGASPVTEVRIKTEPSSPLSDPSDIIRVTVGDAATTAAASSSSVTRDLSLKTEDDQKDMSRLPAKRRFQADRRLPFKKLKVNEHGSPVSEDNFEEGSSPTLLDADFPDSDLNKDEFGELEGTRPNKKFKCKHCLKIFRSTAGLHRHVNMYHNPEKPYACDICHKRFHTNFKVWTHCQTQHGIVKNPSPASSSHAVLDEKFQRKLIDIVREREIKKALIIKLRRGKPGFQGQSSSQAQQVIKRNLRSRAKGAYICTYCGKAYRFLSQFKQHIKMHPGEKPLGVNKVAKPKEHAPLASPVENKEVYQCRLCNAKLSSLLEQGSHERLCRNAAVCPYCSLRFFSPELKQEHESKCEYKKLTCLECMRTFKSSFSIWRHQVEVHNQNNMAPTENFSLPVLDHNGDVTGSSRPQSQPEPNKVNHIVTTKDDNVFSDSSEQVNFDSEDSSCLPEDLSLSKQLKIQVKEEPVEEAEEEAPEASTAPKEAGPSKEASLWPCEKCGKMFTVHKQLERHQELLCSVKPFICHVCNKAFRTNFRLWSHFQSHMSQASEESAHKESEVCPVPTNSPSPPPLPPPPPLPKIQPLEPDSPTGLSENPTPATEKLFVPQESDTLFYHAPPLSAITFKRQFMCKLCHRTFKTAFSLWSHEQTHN
Sequence of YWHAB (P31946 whole entry, looked up): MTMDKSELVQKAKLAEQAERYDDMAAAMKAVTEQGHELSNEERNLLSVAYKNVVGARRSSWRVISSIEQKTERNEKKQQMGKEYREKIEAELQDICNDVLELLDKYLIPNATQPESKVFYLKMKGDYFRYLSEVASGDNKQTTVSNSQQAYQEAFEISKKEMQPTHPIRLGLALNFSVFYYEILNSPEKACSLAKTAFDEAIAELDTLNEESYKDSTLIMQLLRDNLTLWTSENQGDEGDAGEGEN
Sequence of YOD1 (Q5VVQ6 whole entry, looked up): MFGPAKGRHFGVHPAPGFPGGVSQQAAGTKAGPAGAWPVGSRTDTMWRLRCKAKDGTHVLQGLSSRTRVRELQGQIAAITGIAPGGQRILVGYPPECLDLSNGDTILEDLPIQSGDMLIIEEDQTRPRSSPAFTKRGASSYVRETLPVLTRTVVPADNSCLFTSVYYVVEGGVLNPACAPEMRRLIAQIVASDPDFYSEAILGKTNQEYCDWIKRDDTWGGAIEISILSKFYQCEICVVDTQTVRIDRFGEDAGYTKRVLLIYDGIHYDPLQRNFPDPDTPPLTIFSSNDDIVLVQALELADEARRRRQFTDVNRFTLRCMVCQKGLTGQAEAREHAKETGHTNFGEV

Cc1cn(-c2cc(NC(=O)c3ccc(C)c(Nc4nccc(-c5cccnc5)n4)c3)cc(C(F)(F)F)c2)cn1 [nilotinib]
inactive: YAE1 -0.023 | YBX1 0.033 | YES1 -0.033 | YIPF4 0.046 | YIPF5 isoform 3 0.021 | YIPF6 0.063 | YLPM1 -0.044 | YOD1 -0.061 | YPEL5 -0.237 | YWHAB 0.039 | YWHAQ 0.018 | YWHAZ [1] 0.04 | YY1 -0.033 | ZADH2 0.04 | ZBTB21 0.023 | ZBTB43 -0.157 | ZC3H18 0.099

CN1CCC(CNc2ccc3ncc(-c4cccc(OC(F)(F)F)c4)n3n2)CC1
inactive: YAE1 0.057 | YBX1 0.348 | YES1 -0.326 | YIPF4 0.101 | YIPF5 isoform 3 -0.288 | YIPF6 0.155 | YLPM1 -0.113 | YPEL5 -0.094 | YWHAB -0.042 | YWHAQ 0.585 | YWHAZ [1] 0.035 | YY1 -0.21 | ZADH2 0.023 | ZBTB21 -0.149 | ZBTB43 0.032 | ZC3H18 -0.044
active: YOD1 -0.305

Cc1ccc(NC(=O)c2cccc(C(C)(C)C#N)c2)cc1Nc1ccc2ncn(C)c(=O)c2c1
inactive: YAE1 0.056 | YBX1 0.041 | YIPF4 0.013 | YIPF5 isoform 3 0.042 | YIPF6 -0.131 | YLPM1 -0.095 | YOD1 0.067 | YPEL5 -0.131 | YWHAB 0.016 | YWHAQ 0.184 | YWHAZ [1] 0.025 | YY1 0.035 | ZBTB17 isoform 2 0.018 | ZBTB21 -0.03 | ZBTB43 0.004 | ZC3H18 0
active: ZADH2 0.453

CCCS(=O)(=O)Nc1ccc(F)c(C(=O)c2c[nH]c3ncc(-c4ccc(Cl)cc4)cc23)c1F [vemurafenib]
inactive: YAE1 0.019 | YBX1 -0.12 | YES1 -0.159 | YIPF4 0.03 | YIPF5 isoform 3 -0.021 | YIPF6 -0.15 | YLPM1 0.017 | YOD1 -0.001 | YPEL5 -0.068 | YWHAB 0.021 | YWHAQ 0.284 | YWHAZ [1] 0.037 | YY1 0.03 | ZADH2 0 | ZBTB21 -0.032 | ZBTB43 0.044 | ZC3H18 -0.025

NC1(Cc2ccc(Cl)cc2)CCN(c2ncnc3[nH]ccc23)CC1
inactive: YAE1 -0.022 | YBX1 -0.159 | YES1 -0.059 | YIPF4 -0.016 | YIPF5 isoform 3 0.126 | YIPF6 -0.015 | YLPM1 0.102 | YOD1 -0.037 | YWHAB 0.028 | YWHAQ 0.029 | YWHAZ [2] 0.07 | YWHAZ [1] 0.059 | YY1 0.066 | ZADH2 0.008 | ZBTB17 isoform 2 -0.199 | ZBTB21 0.024 | ZBTB43 -0.053 | ZC3H18 -0.124

COC(=O)[C@H](CCSC)NC(=O)c1ccc(NC[C@@H](N)CS)cc1-c1ccccc1
inactive: YAE1 0.059 | YBX1 0.113 | YES1 -0.006 | YIPF4 0.088 | YIPF5 isoform 3 0.046 | YIPF6 0.041 | YLPM1 -0.014 | YOD1 -0.016 | YPEL5 -0.23 | YWHAB 0.016 | YWHAQ 0.019 | YWHAZ [1] -0.002 | YY1 0.014 | ZADH2 0.052 | ZBTB21 -0.022 | ZBTB43 0.018 | ZC3H18 0.045

CC[C@H](C)n1cc(C)c2c(C(=O)NCc3c(C)cc(C)[nH]c3=O)cc(-c3ccc(N4CCNCC4)nc3)cc21
inactive: YAE1 0.02 | YBX1 -0.063 | YES1 0.112 | YIPF4 -0.016 | YIPF5 isoform 3 -0.041 | YIPF6 -0.039 | YLPM1 0.067 | YOD1 0.081 | YPEL5 0.109 | YWHAB 0.009 | YWHAQ 0.072 | YWHAZ [1] 0.008 | YY1 0.061 | ZBTB21 0.059 | ZBTB43 -0.187 | ZC3H18 0.032
active: ZADH2 0.526

CS(=O)(=O)N1CCN(Cc2cc3nc(-c4cccc5[nH]ncc45)nc(N4CCOCC4)c3s2)CC1 [pictilisib]
inactive: YAE1 0.021 | YBX1 0.033 | YES1 0.093 | YIPF4 0.15 | YIPF5 isoform 3 0.027 | YIPF6 0.107 | YLPM1 0.065 | YOD1 -0.001 | YPEL5 0.172 | YWHAB 0.002 | YWHAQ -0.142 | YWHAZ [1] -0.037 | YY1 -0.021 | ZADH2 0.14 | ZBTB21 -0.035 | ZBTB43 0.027 | ZC3H18 -0.019

NC(=O)c1ccc2nc(-c3ccc(Oc4ccc(Cl)cc4)cc3)[nH]c2c1
inactive: YAE1 0 | YBX1 -0.033 | YES1 0.049 | YIPF4 -0.039 | YIPF5 isoform 3 0.012 | YIPF6 0.005 | YLPM1 0.033 | YOD1 0.019 | YPEL5 -0.021 | YWHAB -0.012 | YWHAQ -0.021 | YWHAZ [1] 0.011 | YY1 0.03 | ZADH2 0.052 | ZBTB17 isoform 2 0.03 | ZBTB21 0.053 | ZBTB43 0.037 | ZC3H18 0.045

Cc1cc(Nc2cc(N3CCN(C)CC3)nc(Sc3ccc(NC(=O)C4CC4)cc3)n2)n[nH]1 [tozasertib]
inactive: YAE1 0.033 | YBX1 -0.041 | YES1 -0.45 | YIPF4 0.079 | YIPF5 isoform 3 -0.089 | YIPF6 -0.066 | YLPM1 -0.051 | YOD1 0.043 | YWHAB 0.019 | YWHAQ 0.046 | YWHAZ [2] 0.176 | YWHAZ [1] 0.045 | YY1 0.099 | ZADH2 0.014 | ZBTB17 isoform 2 0.299 | ZBTB21 -0.219 | ZBTB43 0.063 | ZC3H18 0.061

Cc1cc(Nc2cc(CN3CCOCC3)c3nc(C)c(Cc4ccc(Cl)cc4F)n3n2)n[nH]1 [gandotinib]
inactive: YAE1 0.007 | YBX1 0.334 | YES1 -0.447 | YIPF4 -0.086 | YIPF5 isoform 3 -0.1 | YIPF6 -0.019 | YLPM1 -0.117 | YOD1 -0.149 | YPEL5 -0.095 | YWHAQ -0.071 | YWHAZ [1] 0.084 | YY1 -0.012 | ZADH2 0.128 | ZBTB21 0.074 | ZBTB43 0.043 | ZC3H18 0.017
active: YWHAB -0.25

CS(=O)(=O)c1ccc(-c2cnc(N)c(C(=O)Nc3ccccc3)n2)cc1
inactive: YAE1 0.011 | YBX1 -0.101 | YIPF4 0.013 | YIPF5 isoform 3 -0.093 | YIPF6 0.199 | YLPM1 -0.051 | YOD1 0.117 | YPEL5 0.152 | YWHAB 0.017 | YWHAQ -0.013 | YWHAZ [1] -0.017 | YY1 -0.061 | ZADH2 -0.063 | ZBTB17 isoform 2 -0.013 | ZBTB21 0.048 | ZBTB43 0.021 | ZC3H18 -0.056

NC(=O)Nc1cc(-c2cccc(F)c2)sc1C(=O)N[C@H]1CCCNC1
inactive: YAE1 -0.023 | YBX1 0.025 | YIPF4 0.066 | YIPF5 isoform 3 0.023 | YIPF6 -0.081 | YLPM1 -0.023 | YOD1 -0.079 | YPEL5 0.114 | YWHAB -0.027 | YWHAQ 0.065 | YWHAZ [1] 0.098 | YY1 0.037 | ZADH2 -0.074 | ZBTB17 isoform 2 -0.032 | ZBTB21 -0.083 | ZBTB43 -0.018 | ZC3H18 -0.037

CNC(=O)c1ccccc1Nc1nc(Nc2ccc(N3CCOCC3)cc2OC)ncc1Cl
active: YES1 -0.623
inactive: YAE1 -0.002 | YBX1 0.01 | YIPF4 0.062 | YIPF5 isoform 3 0.088 | YIPF6 -0.006 | YLPM1 -0.006 | YOD1 0.011 | YPEL5 0.08 | YWHAB 0.019 | YWHAQ 0.049 | YWHAZ [1] -0.013 | YY1 -0.046 | ZADH2 -0.051 | ZBTB17 isoform 2 -0.041 | ZBTB21 -0.012 | ZBTB43 -0.007 | ZC3H18 -0.01

CN(C)CC(=O)Nc1ccc2[nH]c(=O)c3ccccc3c2c1
inactive: YAE1 -0.108 | YBX1 -0.134 | YES1 -0.075 | YIPF4 0.09 | YIPF5 isoform 3 0.014 | YIPF6 -0.012 | YLPM1 -0.037 | YOD1 0.043 | YPEL5 0.008 | YWHAB -0.033 | YWHAQ 0.16 | YWHAZ [1] 0.009 | YY1 -0.047 | ZADH2 0.02 | ZBTB21 0.018 | ZBTB43 -0.07 | ZC3H18 -0.039
